These results are taken from PubChem BioAssay (Tox21).

Assay [1] is described as follows: qHTS assay to identify small molecule agonists of the hypoxia (HIF-1) signaling pathway - cell viability counter screen (AID 1224844; calls by dose curve; note: nearly all actives have a fitted effect of over 50% in size; note: potency is the fitted concentration of half-maximal effect). Put shortly:
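Luminescent ATP content (CellTiter-Glo, 30 min, room temperature) served as the viability measure in HRE-bla ME-180 cells exposed to compounds for 17 hrs in low-serum medium (0.5% dialyzed FBS).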
(In general: In qHTS, concentration-response curves come from the screen itself.)

Assay [2] is described as follows: qHTS assay to identify small molecule agonists of H2AX (AID 1224845; active = well fitted activation curve with a large enough effect in the signal ratio in the repeat runs, not every such curve was filed as active; the % refers to the signal ratio). Put shortly:
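Wild-type CHO-K1 cells, plated overnight, exposed 3hr at 37C to 15 concentrations (0.76% DMSO final). Lysed, then HTRF anti-pH2AX (S139) cryptate and anti-H2AX-d2 antibodies, 24 hr room temperature; 665/620 nm emission read.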

A short description of assay [3]: qHTS assay to identify small molecule agonists of the hypoxia (HIF-1) signaling pathway (AID 1224846; active = well fitted activation curve with a large enough effect in the signal ratio in the repeat runs, not every such curve was filed as active; the % refers to the signal ratio). Put shortly:
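Measured by blue/green FRET after loading CCF4-AM: beta-lactamase expressed from a hypoxia response element in ME-180 cells. Test agents were delivered in DMSO and left 17 hrs; cells had been plated 5 hrs earlier in low-serum (0.5% dialyzed FBS) medium.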

The nature of assay [4]: qHTS assay to identify small molecule agonists of H2AX - cell viability counter screen (AID 1224847; calls by dose curve; note: nearly all actives have a fitted effect of over 30% in size; note: potency is the fitted concentration of half-maximal effect). Put shortly:
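We seed wild-type CHO-K1 cells overnight, treat them for 3 hr at 37C with compounds in 15-concentration series, and quantify remaining viability by CellTiter-Glo luminescence.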

Assay [5] can be described thus: qHTS RealTime-Glo MT Cell Viability Assay in HepG2 cells - 24 hour (AID 1224867). Note: nearly all actives have a fitted effect of over 50% in size. Put shortly:
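Luminescence read-out: viable HepG2 cells reduce a prosubstrate to a NanoLuc substrate, giving a signal proportional to live cell number. Reads taken at 0, 8, 16, 24, 32 and 40 h of compound exposure at 37 C.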

Assay [6] can be described thus: qHTS RealTime-Glo MT Cell Viability Assay in HEK293 cells - 32 hour (AID 1224868). Note: nearly all actives have a fitted effect of over 50% in size. Note: potency is the fitted concentration of half-maximal effect. The method in brief:
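Nonlytic real-time viability readout: viable cells convert prosubstrate to NanoLuc substrate, giving luminescence proportional to live cell number. HEK293, 600 cells/well, compound added after 5 h, continuous culture at 37 C.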

The nature of assay [7]: A CellTox Green Cytotoxicity Assay to monitor cytotoxicity in HEK293 cells - 0 hour (AID 1224869). Note: nearly all actives have a fitted effect of over 50% in size. Put shortly:
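Each value comes from one timepoint of a single continuous run in which HEK293 cells with CellTox Green were exposed to compound for up to 40 h at 37 C, dye fluorescence rising with cell death.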

Assay [8] can be described thus: qHTS assay to identify small molecule antagonists of the estrogen related receptor (ERR) signaling pathway from Tox21 library (AID 1224848). Note: nearly all actives have a fitted effect of over 50% in size. Note: potency is the fitted concentration of half-maximal effect. The method in brief: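 Luminescent reporter read-out (ONE-Glo) from NTP's ERR cell line after 18 h treatment at 37 C with DMSO-dissolved Tox21 compounds; cells pre-plated 6 h beforehand at 2,000 per well.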
The nature of assay [9]: qHTS assay to identify small molecule agonists of the estrogen related receptor (ERR) signaling pathway from Tox21 library (AID 1224849; calls by dose curve; note: nearly all actives have a fitted effect of over 15% in size). The following applies: ERR reporter cell line, ONE-Glo luciferase, 18 h; at 92.4 µM (top of the series) unless noted. Put shortly:
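We plated ERR reporter cells, waited 6 h, added compounds in DMSO by pin tool and incubated them 18 h at 37 C. ONE-Glo was then added and luminescence read after 30 min.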

Values without a mark were called inactive. Inconclusive results are not listed. The source made the active and inactive calls. Unless noted, calls come from the whole dose curve; as a rule, active = well fitted curve in the direction sought with a large enough effect in the repeat runs; inconclusive = weak or mixed curves; inactive = no such curve, though single readings can be large; an effect the other way counts as inactive or inconclusive.
% is set by controls: 0 for no effect and ±100 for the full control effect.

On to `C=C[Si](OC)(OC)OC`, for which the Potency entry in assay [1], in assay [4], in assay [6] and in assay [7] was “inactive” each time. Also, the outcome in assay [2], in assay [3] and in assay [5] was inactive.

On to `O=C(O)Cc1cc(I)c(Oc2cc(I)c(O)c(I)c2)c(I)c1`, for which the Potency in assay [1] is 24.1 µM (active). Also, the Potency entry in assay [4], in assay [6] and in assay [7] was “inactive” each time. Besides, the molecule was classed as inactive in [5].

Consider `O=C(O)/C=C/c1ccc(/C=C/C(=O)O)cc1`, for which the Potency result in assay [1], in assay [6] and in assay [7] was “inactive” each time. The outcome in [2], in [3] and in assay [5] was inactive.

For the molecule `CN(C)C(=O)C(CCN1CCC(O)(c2ccc(Cl)cc2)CC1)(c1ccccc1)c1ccccc1`, in assay [2], the outcome was inactive. For the same molecule, the Potency result in [4] and in [7] was “inactive” in each case. In addition, the Potency in assay [8] was 21.1 µM (active); in assay [6], 10.7 µM (active). Also, in assay [9], the activity change, positive = activation was -39.4% [at 42.5 µM].

Regarding `COCc1ccc(COC)cc1`, the Potency entry in [1], in assay [4], in assay [6] and in assay [7] was “inactive” throughout. The molecule was called inactive in assay [2], in assay [3] and in [5].

With `CCN(CC)C(=O)c1ccc(O)c(OC)c1`, the Potency entry in assay [1], in assay [4], in assay [6] and in [7] was “inactive” each time. In addition, the outcome in [2] and in [5] was inactive.

Take `C=C(C)[C@H]1CC=C(C)CC1`: the Potency result in assay [1], in assay [4], in [6] and in [7] was “inactive” in each case. The outcome in [2], in assay [3] and in assay [5] was inactive.

Regarding `O=C1C(CCS(=O)c2ccccc2)C(=O)N(c2ccccc2)N1c1ccccc1` (stereo not given), the Potency result in assay [1], in [4], in [6] and in assay [7] was “inactive” each time. The call in assay [2] and in assay [5] was inactive.

`Cc1c(C)n(CCN(C)C)c2ccc(C(=O)OCCN(C)C)cc12`: the call in assay [2] and in [5] was inactive. The Potency result in assay [4], in assay [8] and in assay [7] was “inactive” in each case. Besides, the activity change, positive = activation in assay [9] was -20.1% [at 42.5 µM].

Consider `CC(CCO)CCCC(C)(C)O` (stereo not given), for which the Potency entry in assay [1], in [4], in assay [6] and in [7] was “inactive” in each case. The molecule was called inactive in assay [2], in assay [3] and in assay [5].

In the case of `OCCCCCCO`, the Potency entry in [1], in [6] and in assay [7] was “inactive” throughout. Further, the result in assay [2], in assay [3] and in [5] was inactive.

`CC(C)(O)C(=O)c1ccc(OCCO)cc1`: the Potency result in assay [1], in assay [6] and in assay [7] was “inactive” throughout. Besides, the result in assay [2], in assay [3] and in [5] was inactive.

Take `CCCCOCC(C)OCC(C)O` (stereo not given): the Potency result in [1], in [6] and in [7] was “inactive” throughout. Also, the result in assay [2], in assay [3] and in assay [5] was inactive.

For the molecule `O=c1[nH]c(=O)n([C@H]2O[C@H](CO)[C@@H](O)[C@@H]2O)cc1/C=C\Br`, the Potency result in [1], in [6] and in [7] was “inactive” each time. Moreover, the molecule was called inactive in [2], in [3] and in assay [5].

`CSc1nc(NC2CC2)nc(NC(C)(C)C)n1`: the Potency result in [1] and in [7] was “inactive” each time. Moreover, the molecule was classed as inactive in assay [2], in assay [3] and in assay [5]. Moreover, the Potency in [6] is 24.5 µM (active).

Turning to `C1C2OC2C2C1C1CC2C2OC12` (stereo not given), the Potency entry in assay [1], in assay [4], in assay [6] and in assay [7] was “inactive” each time. For the same molecule, the outcome in assay [2], in [3] and in assay [5] was inactive.

As to `CCCCCCCCCCCCI`, the outcome in [2] and in assay [3] was inactive. The Potency entry in assay [4], in assay [6] and in [7] was “inactive” throughout.

For the molecule `CC(C)c1cccc(C(C)C)c1N`, the Potency result in [1], in [8], in [6] and in assay [7] was “inactive” each time. Moreover, the molecule was classed as inactive in assay [2], in assay [3] and in assay [5]. The activity change, positive = activation in assay [9] was 0.341%.

As to `Nc1[nH]c(=O)ncc1F`, the Potency result in assay [1], in assay [4], in assay [8], in assay [6] and in assay [7] was “inactive” each time. Besides, the molecule was classed as inactive in assay [2] and in assay [5]. Besides, the activity change, positive = activation in assay [9] was -0.92% [at 42.5 µM].

Turning to `OC1OC[C@@H](O)[C@H](O)[C@H]1O` (stereo not given in full), the Potency result in assay [1], in assay [4], in [6] and in assay [7] was “inactive” each time. In addition, the result in [2], in [3] and in [5] was inactive.

Consider `C=C(C)C(=O)NCCCN(C)C`, for which the Potency entry in assay [1], in [4], in assay [6] and in assay [7] was “inactive” in each case. For the same molecule, the call in assay [2], in assay [3] and in assay [5] was inactive.

As to `CC(O)CN(CCCN(C)C)CCCN(C)C` (stereo not given), the Potency result in [1], in [6] and in [7] was “inactive” throughout. Besides, the molecule was called inactive in assay [2], in [3] and in [5].

For `Cc1ccc(Nc2ccc(O)c3c2C(=O)c2ccccc2C3=O)cc1`, the Potency result in assay [1], in assay [4], in assay [6] and in assay [7] was “inactive” throughout. For the same molecule, the call in assay [2], in assay [3] and in assay [5] was inactive.

As for `NC(=O)Nc1nc2ccccc2[nH]1`, the Potency result in assay [1], in [6] and in assay [7] was “inactive” in each case. The molecule was classed as inactive in [2], in assay [3] and in assay [5].

Turning to `NC1CCN(c2cccc(Cl)n2)CC1`, the Potency entry in [1], in assay [4], in assay [6] and in [7] was “inactive” each time. Further, the molecule was classed as inactive in [2] and in assay [5].

`C/C=C1\C(=O)C[C@H]2[C@@H]3CCC4=CC(=O)CC[C@]4(C)[C@H]3CC[C@]12C`: the Potency result in assay [1] and in assay [7] was “inactive” in each case. Also, the molecule was classed as inactive in assay [2], in [3] and in assay [5]. Also, the Potency in assay [4] was 55.5 µM (active); in assay [6], 21.4 µM (active).

In the case of `c1ccc(CCCc2ccccn2)cc1`, the Potency result in [1], in [8], in assay [6] and in [7] was “inactive” each time. Further, the molecule was classed as inactive in [2], in assay [3] and in assay [5]. In addition, in [9], the activity change, positive = activation was 34.3% (active).

Take `CC/C=C\CCCCO`: the Potency result in assay [1], in [4], in assay [6] and in [7] was “inactive” each time. Also, the outcome in assay [2], in [3] and in assay [5] was inactive.

On to `Cc1cc(C)c(NC(=O)CN(CC(=O)O)CC(=O)O)c(C)c1Br`, for which the Potency entry in [1], in [6] and in [7] was “inactive” in each case. Further, the call in [2], in assay [3] and in [5] was inactive.

Turning to `CC(C)=CCC/C(C)=C/C(=O)O`, the Potency entry in [1], in [4], in assay [6] and in [7] was “inactive” throughout. Moreover, the outcome in [2], in assay [3] and in assay [5] was inactive.
